Test results reported in ChEMBL document CHEMBL3988442, “University of Dundee, Small-Polar-MMV Screening Library” (2021).
In all, about 69,000 compounds went through this assay and about 950 (1.4%) showed an effect of 50% or more. Only a selection was taken, and strong results are over-represented in it overall.

The molecules below were run on Mycobacterium tuberculosis (assay: Cornell M. t heat shock assay; also: in the data most compounds retested in dose-response had high values).
Type: functional, organism-based
Set-up: dose or concentration left out as unconfirmed

SMILES	Percent Effect [%]
Cc1ncc(CNCC(C)O)c2cc(C(=O)c3ccc(Br)cc3)oc12.Cl (stereo not drawn)	10.59
Cn1cc(C(=O)NCc2cn3c(n2)CN(CC2CCOC2)CC3)cn1.O=C(O)C(F)(F)F.O=C(O)C(F)(F)F (stereo not drawn)	-28.66
COCC1CC2(CCN(c3ccccn3)CC2)CN1C(C)C.O=C(O)C(F)(F)F.O=C(O)C(F)(F)F (stereo not drawn)	-2.762
CC(C)NC(=O)CC1COC2(CCN(Cc3ccccc3)CC2)C1.O=C(O)C(F)(F)F (stereo not drawn)	-5.683
O=C(O)C(F)(F)F.O=C(c1ccncc1F)N1CCc2onc(COc3cccnc3)c2C1	2.972
CC1CCN(C(=O)C2(Cc3cc(C4CCOC4)no3)CCNCC2)CC1.Cl (stereo not drawn)	3.404
CCN1CCc2nc(N3CCOCC3)nc(NC(C)C)c2C1	8.22
Cc1nc(N(C)C)nc2c1COCC21CCN(CC2CC2)C1.O=C(O)C(F)(F)F (stereo not drawn)	4.702
CCOc1ncccc1NC(=O)c1sccc1C	102.4
CC(C)CCN1C[C@H]2C[C@H](C(=O)N3CCCC3)[C@@H](C1)O2.O=C(O)C(F)(F)F	37.85
COc1ccc(C[C@H]2CN(C(=O)c3ccc(C)nc3)CC[C@@H]2OC)cc1.O=C(O)C(F)(F)F	-2.913
CN(C)CCN(C)C(=O)Cn1cccc2cc(-c3ccc(F)cc3)nc1-2	93.82
COC(=O)c1ccc(CN[C@@H]2COC[C@H]2Cc2cc(C)no2)cc1.O=C(O)CC(O)(CC(=O)O)C(=O)O	-21.34
CN(C)c1ncnc2c1CCN(CC1CCCC1)CC2.O=C(O)C(F)(F)F	2.211
Cc1cc(CCC2CN(CC3(O)CCCCC3)CCO2)ncn1 (stereo not drawn)	-44.25
COc1ccc2c(c1)CN(C)C(=O)CCN2CC(O)C(C)(C)C (stereo not drawn)	46.8
O=C(O)C(F)(F)F.O=C1Nc2ccccc2C12CCN(c1nccs1)CC2	-0.7259
CC(C)c1cc(NCC(O)c2ccccn2)n2nccc2n1 (stereo not drawn)	105.1
Cc1ccc2nc(C3CCCN3Cc3csc(C)n3)[nH]c2c1 (stereo not drawn)	87.71
COc1cccc(OC)c1CN1CC(=O)N(c2ccc(C)cc2)CC1C (stereo not drawn)	53.82

SMILES	Percent Effect [%]
O=C(O)c1cc(/C=C/c2ccccc2)ncn1	-25.85
CCN(CC)c1ccc(NS(=O)(=O)c2cnn(C)c2)cn1	-23.7
COCCO[C@H]1CCN(Cc2ccsc2)[C@H]1Cc1cccnc1.O=C(O)C(F)(F)F.O=C(O)C(F)(F)F	-33.79
COc1ccc(-c2n[nH]cc2CNC2CCN(C3CC3)CC2)cc1.Cl	-33.63
COc1cccc(S(=O)(=O)NC(=O)CCC2CCCC2)c1	97.07
CCOCC1c2c(ncn2C)CCN1C(=O)c1ccoc1 (stereo not drawn)	35.15
O=C(Nc1ccc(N2CCCC2)nc1)N1CCc2sccc2C1	0.2913
Cn1ccnc1CNC1CCCOc2c1ccc1ccccc21 (stereo not drawn)	95.81
CC(C)c1ccc(C(CN)N2CCc3sccc3C2)cc1 (stereo not drawn)	92.4
O=C(N[C@@H]1CN(Cc2c[nH]nc2-c2ccccc2)C[C@H]1O)c1cc[nH]n1	1.707
c1cnn(CC2CCCCN2c2ncnc3ccsc23)c1 (stereo not drawn)	-40.74
Cc1nc(CNCC2CCCN2c2cccnn2)oc1C (stereo not drawn)	-4.447
CN1[C@H](CN2CCCC2)C[C@@H]2CN(C(=O)Cc3ccsc3)CC[C@@H]21.O=C(O)C(F)(F)F.O=C(O)C(F)(F)F	-7.166
CN(C)C(=O)N1C[C@@H]2CC[C@H](C1)N(S(=O)(=O)c1cccnc1)C2	-21.11
Cc1ccc(CN2CCC3(CC2)CN(c2cnn(C)c2)C(=O)CO3)o1.O=C(O)C(F)(F)F	-7.35
Cc1cc(C)nc(N2CCCC(c3cccc(-n4ccnc4)n3)C2)n1 (stereo not drawn)	68.58
C[C@@H]1CN(Cc2cc(C3CCCCC3)no2)CC[C@@]1(O)C1CC1	-30.44
Cc1ccc(CNCc2cccc3cccnc23)c(OC2CCOC2)c1 (stereo not drawn)	87.35
CCc1cc(N2CCC(n3cc(C(=O)NC4CC4)nn3)CC2)ncn1	51.27
COC(C)(C)Cn1ccnc1-c1cccc(C(C)N(C)C)c1 (stereo not drawn)	-20.81

SMILES	Percent Effect [%]
Cc1cc(C(F)(F)F)nc(CCNC(C)Cn2cncn2)n1 (stereo not drawn)	16.73
CC(C)n1ccnc1CN1CCCN(C(=O)CC2CCCO2)CC1 (stereo not drawn)	-7.243
Cl.O=C(NC1CCCC1)c1ccnc(C2CCNCC2)c1	-6.855
O=C(Cc1ccncc1)N1CCC2(CC1)CC(c1ccccc1)CO2.O=C(O)C(F)(F)F (stereo not drawn)	53.05
CC(C)CCN1C[C@H]2C[C@H](C(=O)Nc3ccccc3)[C@@H](C1)O2.O=C(O)C(F)(F)F	-19.48
Cc1csc(CCNCc2cnc3c(c2)c(C)nn3C)n1.Cl	6.139
CC(C)CN1CC[C@H]2OCC[C@@H](C(=O)N3CCCO3)[C@@H]2C1.O=C(O)C(F)(F)F	-22.87
COCCC(=O)N1C[C@H]2CN(Cc3cccc(C)n3)C(=O)[C@H]2C1.O=C(O)C(F)(F)F	-12.42
CCc1n[nH]c(C2CN(Cc3ncc(CC)o3)CCO2)n1 (stereo not drawn)	-30.6
Cc1c[nH]c(C(=O)N2C[C@H]3CC[C@@H]2CN(Cc2cscn2)C3)n1	2.551
O=C(O)C(F)(F)F.O=C(c1ccc2ccccc2n1)N1CCC2(CCN2c2ncccn2)C1 (stereo not drawn)	-9.605
Clc1ccc2cccnc2c1CN1CCCC1Cn1cncn1 (stereo not drawn)	52.22
Cc1ncc(CN2CCC(c3nc4cc(Cl)ccc4o3)CC2)s1	-15.08
O=C(O)C(F)(F)F.O=C(O)c1c(-c2cccnc2)ncc2c1CCN(CC1CCOC1)C2 (stereo not drawn)	-9.377
CC(=O)N1CC2(CCNCC2)c2cc(Cl)ccc21.Cl	3.682
COc1ccc(CNCC(C)Oc2ccccn2)cc1.Cl (stereo not drawn)	-11.53
COCC(C)NCc1ccc2[nH]c(C)c(C)c2c1 (stereo not drawn)	-11.87
CCC(C)S(=O)(=O)N1CCc2nc(C3CCNCC3)ncc2C1.Cl (stereo not drawn)	-3.075
